CtBP-E1A blk = blocks the CtBP interaction with E1A; activity change, % (concentration not given with the values); 0.49% of 340,000 active; AlphaScreen GST-E1A/His-CtBP binding, 1536-well; hits give low values
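Protein mix (5X: 125 nM each GST-E1A, His-CtBP) was incubated with pinned compound 2 h at 37 deg C in dark, in 50 mM Tris pH 8.0 buffer with 300 mM NaCl. Glutathione donor and nickel acceptor beads followed; AlphaScreen signal read after 1 h.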
CCT chaperon mod = modulators of cytosolic chaperonin (CCT/TRiC) activity; purified chaperonin ATPase assay, HTRF ADP detection, 30 min; activity change, % (no concentration beside the values), hits read low; 0.3% of 360,000 active; AID 651819; in the data active = activity change below about -30%
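TRiC (40 or 20 nM final, by batch activity) in 30 mM Tris pH 7.4, 100 mM KCl, 5 mM MgCl2, 1 mM DTT was treated with compound at 76 uM single dose, then 10 uM ATP, 30 min at 37 °C. ADP was read by HTRF Transcreener.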
PI4K2A block = blocks human PI4K2A kinase activity; purified PI4K2A, ADP-Glo luminescence, 1 h; hits give low values; 0.13% of 420,000 active; Q9BTU6; activity change, negative = inhibition, % at 76.9 µM; in the data active = activity change below about -50%; inconclusive = mostly about -30% to -49%;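 note: -100% = wells without enzyme as full effect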
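PI4K2A activity was measured by ADP-Glo luminescence: enzyme (4 ug/mL stock) and phosphatidylinositol (1.2 mM stock) in Tris pH 7.5/MgCl2/EGTA/Triton X-100 buffer were reacted with ATP (300 microM stock) for one hour at ambient temperature.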
Eya2 phos inh = inhibitors of human Eya2 phosphatase activity; O00167; recombinant Eya2, OMFP fluorescence dephosphorylation (OMFP is methylfluorescein phosphate); Potency, µM (doses to about 76.9 µM), without a hit: top-dose activity, negative = inhibition, usual class: inhibitors; 0.006% of 330,000 active; AID 488837; active = well fitted inhibition curve with a large enough effect; inconclusive = small, poorly fitted or top-dose-only effect, or effect the other way; note: potency is the fitted concentration of half-maximal effect
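Eya2 (0.2 uM) preincubated 10 min at ambient with compound, then OMFP substrate added at 50 uM; 10 min reaction in 50 mM HEPES pH 7.5, 50 mM NaCl, 5 uM MgCl2, 0.05% BSA, 1 mM DTT. Fluorescence read at Ex 485/Em 525 nm.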
Six1-Eya2 blk = blocks human Six1 binding to Eya2. activity change, % (no concentration beside the values). AID 651725. AlphaScreen GST-Six1/His-Eya2 binding, biochemical; hits give low values. 0.56% of 360,000 active. Q15475+O00167
Target sequence (O00167 whole entry, looked up): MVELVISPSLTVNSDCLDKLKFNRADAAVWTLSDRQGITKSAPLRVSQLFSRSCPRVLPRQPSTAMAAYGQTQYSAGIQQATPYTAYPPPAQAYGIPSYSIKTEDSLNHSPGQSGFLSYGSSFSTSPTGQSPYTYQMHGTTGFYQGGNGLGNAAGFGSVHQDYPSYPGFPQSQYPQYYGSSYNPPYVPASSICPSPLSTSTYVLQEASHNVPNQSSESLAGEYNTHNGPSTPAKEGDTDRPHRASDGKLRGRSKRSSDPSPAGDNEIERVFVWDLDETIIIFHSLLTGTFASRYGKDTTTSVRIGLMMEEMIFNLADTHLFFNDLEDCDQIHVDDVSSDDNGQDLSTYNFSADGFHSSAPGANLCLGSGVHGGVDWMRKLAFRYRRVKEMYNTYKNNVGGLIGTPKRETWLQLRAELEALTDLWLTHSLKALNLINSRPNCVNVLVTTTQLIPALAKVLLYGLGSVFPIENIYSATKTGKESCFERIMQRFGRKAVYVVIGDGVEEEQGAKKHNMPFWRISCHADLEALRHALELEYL
Target sequence (Q15475 whole entry, looked up): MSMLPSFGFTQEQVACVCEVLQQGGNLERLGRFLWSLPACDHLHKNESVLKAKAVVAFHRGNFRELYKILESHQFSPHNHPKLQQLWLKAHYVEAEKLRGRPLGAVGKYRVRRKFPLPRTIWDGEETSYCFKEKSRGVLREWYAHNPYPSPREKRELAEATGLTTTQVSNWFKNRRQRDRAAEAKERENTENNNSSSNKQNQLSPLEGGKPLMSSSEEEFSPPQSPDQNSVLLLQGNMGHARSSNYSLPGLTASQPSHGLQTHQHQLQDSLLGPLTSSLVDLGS
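AlphaScreen luminescence read after one hour at 37 °C in darkness. Pin-transferred compounds met GST-Six1 and His-Eya2 protein (5X stock 250 nM/500 nM) plus glutathione donor and Ni-chelate acceptor beads (5X, 50 ug/mL).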
An asterisk follows results filed as active. In the library only some 0.97% were active in any assay of this set; here they are far more common. Cut-off read from the data, not from the text of the source, unless noted: active = activity change below about -65%; inconclusive = mostly about -30% to -63%; inactive = weaker than that. Unless noted, % is set by controls: 0 for no effect and ±100 for the full control effect.

How did Cc1cc(C)c(NC(=O)CN(C)CC(=O)N(C)CC(=O)Nc2c(Cl)cccc2Cl)c(C)c1 do in these assays?
CCT chaperon mod: -57*; PI4K2A block: -1; Eya2 phos inh: 3%; Six1-Eya2 blk: 24

How did O=C(Nc1c(Cl)cccc1Cl)Oc1cccc2cccnc12 do in these assays?
CtBP-E1A blk: -94*; CCT chaperon mod: 2; PI4K2A block: -11; Six1-Eya2 blk: -90*

Results for c1ccc(CNCCN2CCNCC2)nc1 ?
CtBP-E1A blk: -72*; CCT chaperon mod: -1; PI4K2A block: 1; Eya2 phos inh: -2%; Six1-Eya2 blk: -86*

Results for O=C(Nc1ccccc1)c1nc[nH]c1C(=O)N1CCN(c2ccccc2)CC1 ?
CtBP-E1A blk: 3; CCT chaperon mod: 0; PI4K2A block: -7; Eya2 phos inh: 1%; Six1-Eya2 blk: 4

How did CC(C)(C)c1ccc(C(=O)N2CCC(c3noc(-c4ccc(S(=O)(=O)N5CCCC5)cc4)n3)CC2)cc1 do in these assays?
PI4K2A block: -3

Results for CC(Oc1ccccc1)C(=O)N1CCN=C1SCc1ccccc1 (configuration not stated) ?
CtBP-E1A blk: 8; CCT chaperon mod: -42*; PI4K2A block: -4; Eya2 phos inh: -6%; Six1-Eya2 blk: 15

How did CCOC(=O)c1cccc(NS(=O)(=O)c2cc(-c3cnc(C4CC4)o3)ccc2C)c1 do in these assays?
PI4K2A block: 6

Results for CN1CCN(S(=O)(=O)c2cccc(C(=O)Nc3sccc3C(N)=O)c2)CC1 ?
CtBP-E1A blk: -80*; CCT chaperon mod: 0; PI4K2A block: 25; Eya2 phos inh: -8%; Six1-Eya2 blk: -77*

How did Oc1ccc(COC2CCCC2)c2cccnc12 do in these assays?
Eya2 phos inh: -6%

What do the screens show for `CCc1ccc(-n2c(=O)c3c4c(sc3n(CC(=O)N3CCC(C)CC3)c2=O)CCC4)cc1`?
PI4K2A block: 3

Results for CC(C)NCCCC1(C(N)=O)c2ccccc2-c2ccccc21 ?
PI4K2A block: -1

What do the screens show for `COc1ccc(CC(N)c2csc(Nc3ccccn3)n2)cc1` (configuration not stated)?
CtBP-E1A blk: -92*; CCT chaperon mod: -1; PI4K2A block: -4; Six1-Eya2 blk: -88*

What do the screens show for `CCOC(=O)c1cnc(SC)nc1Sc1ccccc1Cl`?
CtBP-E1A blk: 38; CCT chaperon mod: 1; PI4K2A block: -6; Eya2 phos inh: -8%; Six1-Eya2 blk: 28

Results for O=C1CSC(=S)N1N=Cc1ccccc1O ?
CtBP-E1A blk: -2; CCT chaperon mod: -3; PI4K2A block: -8; Six1-Eya2 blk: -90*

Results for Cc1ccc(-c2nnn3c2nc(NCc2ccc4c(c2)OCO4)c2ccccc23)cc1 ?
PI4K2A block: -5

How did O=C(CNC(=O)c1ccc2c(c1)OCCO2)N/N=C/c1ccc(O)cc1O do in these assays?
CtBP-E1A blk: -90*; CCT chaperon mod: -2; PI4K2A block: -5; Eya2 phos inh: 4%; Six1-Eya2 blk: -77*

How did CCOC(=O)C1CCN(c2ccc(Cl)nn2)CC1 do in these assays?
CtBP-E1A blk: 4; CCT chaperon mod: 0; PI4K2A block: 3; Eya2 phos inh: 10%; Six1-Eya2 blk: 4

How did Cc1ccc(OC(=O)c2cc(-c3ccc4c(c3)OCCO4)on2)c(C)c1 do in these assays?
PI4K2A block: 5

How did Cc1nc(N)sc1-c1csc(Nc2cc(N(C)C)ccc2Cl)n1 do in these assays?
CtBP-E1A blk: inconclusive; CCT chaperon mod: 1; PI4K2A block: 0; Six1-Eya2 blk: -73*

What do the screens show for `CCO[C@H](Cc1ccc(OCCc2ccc(OS(C)(=O)=O)cc2)cc1)C(=O)O`?
PI4K2A block: -1

Results for CCn1c(=O)sc2cc(NS(=O)(=O)c3ccc(F)c(C)c3)ccc21 ?
PI4K2A block: 0

How did C[C@@H]1CCN(C(=O)[C@H](CCCN=C(N)N)NS(=O)(=O)c2cccc3c2NC[C@H](C)C3)[C@@H](C(=O)O)C1 do in these assays?
PI4K2A block: -1

Results for Oc1ccc(/C=N/NC(=S)Nc2cccnc2)c(O)c1 ?
CtBP-E1A blk: -82*; CCT chaperon mod: 1; PI4K2A block: 2; Eya2 phos inh: -3%; Six1-Eya2 blk: -90*

Results for O=C(Oc1cccc2cccnc12)c1cccc(N2C(=O)C3C4CCC(C4)C3C2=O)c1 (configuration not stated) ?
CtBP-E1A blk: -12; CCT chaperon mod: -2; PI4K2A block: -6; Eya2 phos inh: -2%; Six1-Eya2 blk: -87*

Results for CCOc1ccccc1NC(=O)c1cc(S(=O)(=O)NCc2ccco2)ccc1F ?
CCT chaperon mod: -67*; PI4K2A block: -11; Eya2 phos inh: 2%; Six1-Eya2 blk: 15

What do the screens show for `O=C1c2cccc(NCCNCCO)c2C(=O)c2cccc(NCCNCCO)c21`?
CtBP-E1A blk: -7; CCT chaperon mod: -1; PI4K2A block: -12; Six1-Eya2 blk: -71*

What do the screens show for `CC(NC(=O)Cn1cnnn1)C12CC3CC(CC(C3)C1)C2` (configuration not stated)?
CtBP-E1A blk: 3; CCT chaperon mod: -91*; PI4K2A block: 0; Eya2 phos inh: -4%; Six1-Eya2 blk: 3

What do the screens show for `N=c1ccn2c(n1)O[C@H]1[C@H](O)[C@@H](CO)O[C@H]12`?
CtBP-E1A blk: 3; CCT chaperon mod: -1; PI4K2A block: 5; Eya2 phos inh: inconclusive; Six1-Eya2 blk: 1

What do the screens show for `O=C(Oc1c(CN2CCOCC2)cc(Cl)c2cccnc12)c1ccccc1F`?
CtBP-E1A blk: -91*; CCT chaperon mod: 0; PI4K2A block: -15; Eya2 phos inh: 13%; Six1-Eya2 blk: -91*

How did Cn1cc(S(C)=O)c(=O)c2ccc(F)cc21 (configuration not stated) do in these assays?
PI4K2A block: -5

What do the screens show for `O=C(COC(=O)c1cc(=O)[nH]c2ccccc12)NCc1ccccc1`?
CtBP-E1A blk: 6; CCT chaperon mod: -2; PI4K2A block: -1; Eya2 phos inh: -10%; Six1-Eya2 blk: -4

How did CC(=C/c1ccccc1)/C=N/NC(=O)c1ccc2nc[nH]c2c1 do in these assays?
CtBP-E1A blk: 6; CCT chaperon mod: 1; PI4K2A block: 5; Eya2 phos inh: 5%; Six1-Eya2 blk: 4

Compound activity deposited in PubChem by National Center for Advancing Translational Sciences (NCATS).
